Rows were chosen to be rich in hits. Some 3.5% of all compounds tested hit in one or more screens of this group.
BoNT A protease: inhibitors of Botulinum neurotoxin A light chain protease; multiplex microsphere protease substrate cleavage, flow cytometry; inhibition, % at 10 µM; hit rate 0.17% among 360,000; AID 588499; also: plate controls were buffer without enzyme for full effect and enzyme alone for no effect
BJeLR lethal: BJeLR cell viability loss; BJeLR (HRASV12) viability, CellTiter-Glo ATP luminescence, 48 h; inhibition, % (test concentration not listed); hit rate 0.17% among 300,000; in the data active = inhibition above about 50%; inconclusive = no clear call, values can overlap the other calls
Bead autofluor: compound fluorescence in toxin protease inhibitor counterscreen. compound autofluorescence counterscreen, microsphere flow cytometry; stronger effect = higher value. fluorescence intensity (test concentration not listed). hit rate 3.1% among 360,000; in the data active = fluorescence intensity above about 16000; inconclusive = no clear call, values can overlap the other calls
BoNT F protease: blocks Botulinum neurotoxin F light chain protease | Multiplex microsphere protease cleavage assay, flow cytometry | inhibition, % at 10 µM | hit rate 0.22% among 360,000 | AID 588497; in the data active = inhibition above about 35%, passing the limit was not always enough; inconclusive = no clear call, values can overlap the other calls; also: plate controls were buffer without enzyme for full effect and enzyme alone for no effect
Anthrax LF inh2: blocks Bacillus anthracis lethal factor protease; P15917; multiplex microsphere protease cleavage assay, LF; inhibition, % at 10 µM; hit rate 0.12% among 360,000; AID 588501; also: plate controls were buffer without enzyme for full effect and enzyme alone for no effect
BoNTA LC inh 1: BoNT/A light chain protease inhibition | shares compounds with BoNT F protease | inhibition, % at 10 µM | multiplex microsphere protease assay, flow cytometry | hit rate 3% among 720 | AID 602139; in the data active = inhibition above about 32%
BoNT-F LC CP1: BoNT/F light chain protease inhibition | shares compounds with BoNT F protease | multiplex microsphere protease cleavage assay, flow cytometry | inhibition, % at 10 µM | 720 tested, under 10 active | AID 602140; call rule not given here
LF protease CP1: Bacillus anthracis lethal factor protease inhibition | shares compounds with BoNT F protease | multiplex microsphere protease cleavage assay, LF | inhibition, % at 10 µM | 720 tested, under 10 active; call rule not given here
Starred values were filed as active, the others as inactive; ? = inconclusive; . = no result given. Rule as the data show it, unless noted: active = inhibition above about 30%; inconclusive = no clear call, values can overlap the other calls; inactive = below that.

SMILES	BoNT A protease	BJeLR lethal	Bead autofluor	BoNT F protease	Anthrax LF inh2	BoNTA LC inh 1	BoNT-F LC CP1	LF protease CP1
C=CCOc1c(Br)cc(CNCCCN2CCOCC2)cc1OC	0	9	2985	-3	45*	0	-6	-1
COc1ccc(CNC(=O)CN2C(=O)COc3ccc(S(=O)(=O)N4CCCC4)cc32)cc1	53*	9	5784	-2	2	0	2	0
CCOC(=O)c1cnc(SC2CC(=O)N(c3cccc(OC)c3)C2=O)nc1N (configuration not stated)	2	-4	3383	34	2	2	-4	-1
CC(C)Cc1cc(C(=O)Nc2ccccc2)c2ccccc2n1	-1	-26	3635	43*	-6	-1	-4	0
O=C(CN(C(=O)CNS(=O)(=O)c1ccc(F)cc1)c1ccccc1F)NCc1ccco1	-2	-4	2961	35*	-4	1	0	2
Nc1ccc(S(=O)(=O)Nc2nccc(/C=C/c3cccc(Br)c3)n2)cc1	-1	-2	3522	37*	3	0	-2	-1
Cc1ccc(-c2nnc3n2CCCCC3)cc1	-1	-2	2297	-9	-2	.	.	.
COCCNC(=O)C1(C)CCCN(CC(=O)c2ccc(OC)cc2)C1 (configuration not stated)	0	.	3013	9	-3	.	.	.
CN1CCN(NC(=S)NC(C)(C)CC(C)(C)C)CC1	-2	.	4180	2	-2	.	.	.
Cc1c(NC(=O)c2cccc(NC(=O)Cc3ccc(F)cc3)c2)c(=O)n(-c2ccccc2)n1C	-2	.	?	2	44*	-2	-10	-3
CN(C)c1cccc(C(=O)NCCCn2ccc3ccccc32)c1	-2	-16	5879	0	2	1	-1	1
C=CCn1c(O)c(N=NC(=O)OC(C)(C)C)c2ccccc21	-1	-1	10796	0	-2	.	.	.
Cc1cc(C)n(-c2nc3ccccc3nc2N2CCN(S(=O)(=O)c3ccc4ccccc4c3)CC2)n1	34*	-1	9467	20	25	12	-3	6
Nc1nc(SCC(=O)Nc2cc(-c3ccccc3)nn2-c2ccccc2)n[nH]1	?	-2	5643	40*	7	1	-3	-3
CCOc1ccc(CC2c3cc(OCC)c(OCC)cc3CCN2C(=O)CN2CCN(C)CC2)cc1OCC (configuration not stated)	-4	-7	3816	35*	-3	-2	-2	-2
CCN(C(=O)CSc1nc2cc(Cl)ccc2c(=O)n1Cc1ccco1)C1CCS(=O)(=O)C1 (configuration not stated)	-1	18	2467	0	-2	.	.	.
COc1cccc(NC(=O)C2CCN(S(=O)(=O)c3ccccc3)CC2)c1	3	11	4079	11	-6	.	.	.
Cc1cc(C)c2cc(CN(CCN3CCCC3)C(=O)Nc3ccc(F)cc3)c(=O)[nH]c2c1	3	9	10627	62*	6	-5	-11	-2
COc1ccccc1C(=O)NCCn1ccc2ccccc21	96*	-5	9297	36*	59*	2	2	-1
O=C(NC(C(=O)c1ccccc1)n1cnccc1=O)c1ccccc1 (configuration not stated)	-1	4	3740	-17	-4	.	.	.
CC1CC(=O)N(CC(=O)NCc2ccc3c(c2)OCO3)c2ccccc2S1 (configuration not stated)	1	7	10183	9	-1	.	.	.
O=C(NC1CCCCC1)C(Cc1ccccc1)N1C(=O)C2C3CCC(C3)C2C1=O (configuration not stated)	0	-12	4201	2	3	.	.	.
COc1ccc(CN2CCN(S(=O)(=O)c3ccccc3)CC2)c(OC)c1OC	?	-4	3426	?	19	.	.	.
CC1(C(=O)NS(=O)(=O)c2ccc(F)cc2F)CCN1C(=O)Cc1ccc(Cl)cc1Cl (configuration not stated)	0	.	3012	-14	-2	.	.	.
CC(=O)C1C(c2ccc(F)cc2)c2c(noc2C)CC1(C)O (configuration not stated)	-3	8	4546	37*	-6	0	1	3
Cc1cccc(N(CC(=O)N2CCCCCC2)S(C)(=O)=O)c1C	-2	7	3213	36*	-24	0	2	6
CC(C)N(Cc1nc(-c2ccc(Cl)cc2)no1)C(=O)C(c1ccccc1)c1ccccc1	2	5	15639	2	-1	.	.	.

Assay outcomes as filed in PubChem.
